Experimental data: the supplement of paper PMC13380429

Test system: Vero E6 infected with SARS-CoV-2
Assay: inhibition of SARS-CoV-2 cytopathic effect; higher = more antiviral protection, active = above 15
Details: 48 h

Measured: inhibition of SARS-CoV-2 cytopathic effect

CN(C)NC(=O)CCC(=O)O [daminozide]
inactive: 1 nM -0.2% | 8.33 nM 2.15% | 100 nM 0.35% | 833.33 nM 0.11% | 10000 nM 1.18%

CC(=O)OCC1=C(C(=O)O)N2C(=O)[C@@H](NC(=O)Cc3cccs3)[C@H]2SC1 [cephalothin]
inactive: 1 nM 0.91% | 8.33 nM 2.69% | 100 nM 1.37% | 833.33 nM -0.06% | 10000 nM 1.33%

Cc1cc(O)c(C(=O)N[C@@H](C(=O)N[C@@H]2C(=O)N3C(C(=O)O)=C(CSc4nnnn4C)CS[C@H]23)c2ccc(O)cc2)cn1 [cefpiramide]
inactive: 1 nM -0.65% | 8.33 nM -0.72% | 100 nM 0.85% | 833.33 nM 2.35% | 10000 nM 3.6%

C#C[C@]1(O)CC[C@H]2[C@@H]3CCC4=CC(=O)CCC4=C3C=C[C@@]21CC [gestrinone]
inactive: 1 nM 1.67% | 8.33 nM 0.8% | 100 nM 4.87% | 833.33 nM 3.58% | 10000 nM 5.58%

Cc1cc(OCCN2CCOCC2)nn1-c1ccc2ccccc2c1
inactive: 1 nM -2.51% | 8.33 nM -1.6% | 100 nM -2.06% | 833.33 nM 0.03% | 10000 nM 1.91%

Cc1cc(O)c2c(c1)C(=O)c1cc(O)cc(O)c1C2=O [emodin]
inactive: 1 nM -1.74% | 8.33 nM 0.93% | 100 nM -1.79% | 833.33 nM 1.29% | 10000 nM 2.24%

O=C1C=C2C=C[C@@H]3C[C@@]2(O1)[C@H]1CCCCN31 [securinine]
active: 10000 nM 18.4%
inactive: 1 nM 0.7% | 8.33 nM 3.64% | 100 nM 2.11% | 833.33 nM 7.21%

CCCCCCCCCCCCCCCCNc1ccc(C(=O)O)cc1 [cetaben]
inactive: 1 nM 2.02% | 8.33 nM 3.28% | 100 nM 1.52% | 833.33 nM 1.67% | 10000 nM -2.46%

CCC[C@@]1(CCc2ccccc2)CC(O)=C([C@H](CC)c2cccc(NS(=O)(=O)c3ccc(C(F)(F)F)cn3)c2)C(=O)O1 [tipranavir]
inactive: 1 nM -0.16% | 8.33 nM 4.7% | 100 nM 1.56% | 833.33 nM 0.71% | 10000 nM 4.99%

OC[C@H]1O[C@@H](n2cnc3c(NC4CCCC4)ncnc32)[C@H](O)[C@@H]1O [N6-cyclopentyladenosine]
inactive: 1 nM 0.37% | 8.33 nM 0.93% | 100 nM 1.63% | 833.33 nM 4.59% | 10000 nM 1.5%

CC(=O)NCCCOc1ccc(C(=O)N2CCC(N3C(=O)CCc4ccccc43)CC2)cc1
inactive: 1 nM 2.92% | 8.33 nM -2.2% | 100 nM 0.95% | 833.33 nM 1.64% | 10000 nM 3.15%

Cc1cc(C(=CNc2ccc(Cl)cc2)C(=O)Nc2ccc(Cl)cc2)on1
inactive: 1 nM -1.14% | 8.33 nM -1.99% | 100 nM -2% | 833.33 nM -0.86% | 10000 nM 0.28%

Cc1noc(-c2ccc(-c3ccc(CC(=O)O)cc3)cc2)c1NC(=O)O[C@H](C)c1ccccc1
inactive: 1 nM 0.92% | 8.33 nM 0.35% | 100 nM -2.41% | 833.33 nM -3.36% | 10000 nM -4.34%

CCOC(=O)n1ccn(C)c1=S [carbimazole]
inactive: 1 nM -1.34% | 8.33 nM -2.13% | 100 nM -2.63% | 833.33 nM -3.71% | 10000 nM 1.38%

Cc1c(O)cccc1C(=O)N[C@@H](CSc1ccccc1)[C@H](O)CN1C[C@H]2CCCC[C@H]2C[C@H]1C(=O)NC(C)(C)C [nelfinavir]
active: 10000 nM 43.2%
inactive: 1 nM -4.7% | 8.33 nM -3.72% | 100 nM -1.32% | 833.33 nM 3.72%

FC(F)(F)c1ccc(CNc2ccc(Cc3c[nH]c4ncccc34)cn2)cc1
inactive: 1 nM 3.02% | 8.33 nM 0.15% | 100 nM 0.15% | 833.33 nM -0.39% | 10000 nM -1.01%

Cn1nc(-c2ccc(C(F)(F)F)cc2)nc2c(=O)n(C)c(=O)nc1-2 [walrycin-B]
inactive: 1 nM -1.05% | 8.33 nM -0.74% | 100 nM 1.15% | 833.33 nM 12.5% | 10000 nM -12.8%

CC(=O)N1CCC(NC(=O)c2ccc(F)cc2)CC1
inactive: 1 nM -1.4% | 8.33 nM -1.44% | 100 nM 0.95% | 833.33 nM 0.58% | 10000 nM 0.98%

O=C(O)C1CSCN1 (stereo not given) [timonacic]
inactive: 1 nM -2.35% | 8.33 nM -1.08% | 100 nM 3.52% | 833.33 nM 10.6% | 10000 nM 4.51%

C[C@]12C=CC(=O)N[C@@H]1CC[C@@H]1[C@@H]2CC[C@]2(C)[C@@H](C(=O)Nc3cc(C(F)(F)F)ccc3C(F)(F)F)CC[C@@H]12 [dutasteride]
inactive: 1 nM -4.2% | 8.33 nM -3.31% | 100 nM 1.66% | 833.33 nM -2.35% | 10000 nM -7.18%

Cc1sc2c(c1C)C(c1ccc(Cl)cc1)=N[C@@H](CC(N)=O)c1nnc(C)n1-2
inactive: 1 nM -0.7% | 8.33 nM -0.88% | 100 nM 0.16% | 833.33 nM -4.22% | 10000 nM -9.8%

CC(C)(C)C(=O)OCC(=O)[C@H]1CC[C@H]2[C@@H]3CCC4=CC(=O)CC[C@]4(C)[C@H]3CC[C@]12C [desoxycorticosterone-pivalate]
inactive: 1 nM -1.6% | 8.33 nM 0.71% | 100 nM -0.4% | 833.33 nM -0.12% | 10000 nM 0.98%

C[C@@H]([C@H](O)c1ccc(O)cc1)N1CCC(Cc2ccccc2)CC1 (racemic) [ifenprodil]
inactive: 1 nM 2.09% | 8.33 nM -0.2% | 100 nM 0.52% | 833.33 nM 0.72% | 10000 nM -6.19%

O=C1CCc2cc(OCCCCc3nnnn3C3CCCCC3)ccc2N1 [cilostazol]
inactive: 1 nM -1.01% | 8.33 nM -0.9% | 100 nM 1.96% | 833.33 nM -0.77% | 10000 nM -0.84%

CC[C@@]1(O)C(=O)OCc2c1cc1n(c2=O)Cc2cc3cc(O)ccc3nc2-1 [10-hydroxycamptothecin]
inactive: 1 nM -0.65% | 8.33 nM -0.13% | 100 nM -3.85% | 833.33 nM -12.8% | 10000 nM -13.8%

COc1ccc(CC(=O)NC(/N=C(\NC#N)Nc2cccc3ncccc23)C(C)(C)C)cc1OC (stereo not given)
inactive: 1 nM -0.32% | 8.33 nM 1.83% | 100 nM 1.99% | 833.33 nM 1.34% | 10000 nM -0.99%

CCO[C@@H](Cc1ccc(OCCc2ccc(OS(C)(=O)=O)cc2)cc1)C(=O)O [tesaglitazar]
inactive: 1 nM -2.83% | 8.33 nM -3.5% | 100 nM 0.15% | 833.33 nM -2.48% | 10000 nM 1.52%

CC(=O)/N=c1/sc(S(N)(=O)=O)nn1C [methazolamide]
inactive: 1 nM 2.05% | 8.33 nM 1.62% | 100 nM -1.26% | 833.33 nM -0.76% | 10000 nM 1.82%

Cc1ccc(S(=O)(=O)NC(=O)NN2CCCCCC2)cc1 [tolazamide]
inactive: 1 nM 1.07% | 8.33 nM -0.36% | 100 nM 0.85% | 833.33 nM 1.43% | 10000 nM 2.51%

CC(=O)NCCCS(=O)(=O)O [acamprosate]
inactive: 1 nM -2.95% | 8.33 nM 1.47% | 100 nM -2.01% | 833.33 nM -3.15% | 10000 nM -1.78%

CCOC(=O)C1=C(C)NC(C)=C(C(=O)OC)C1c1cccc(Cl)c1Cl (stereo not given) [felodipine]
inactive: 1 nM 1.65% | 8.33 nM 3.36% | 100 nM 5.39% | 833.33 nM 4.84% | 10000 nM 1.57%

CCCC[C@@]1(C2CCCC2)Cc2cc(OCCCC(=O)O)c(Cl)c(Cl)c2C1=O
inactive: 1 nM 2.56% | 8.33 nM 0.21% | 100 nM 0.81% | 833.33 nM 2.21% | 10000 nM 2.61%

COc1ccc(CCN2CCN(CCCc3ccccc3)CC2)cc1OC [cutamesine]
inactive: 1 nM 1.71% | 8.33 nM 0.69% | 100 nM 3.33% | 833.33 nM 2.23% | 10000 nM -5.76%

CC[N+](CC)(CC)CC(=O)Nc1c(C)cccc1C
inactive: 1 nM -1.18% | 8.33 nM -2.04% | 100 nM 0.02% | 833.33 nM 0.8% | 10000 nM -0.17%

C[C@@H](N)[C@@H](O)c1ccccc1 [1S,2R-phenylpropanolamine]
inactive: 1 nM -1.52% | 8.33 nM -0.06% | 100 nM -0.95% | 833.33 nM -0.75% | 10000 nM 0.8%

CC(/C=C/C(=O)NO)=C\[C@@H](C)C(=O)c1ccc(N(C)C)cc1 [trichostatin-a]
inactive: 1 nM -3.04% | 8.33 nM -7.12% | 100 nM -16% | 833.33 nM -31% | 10000 nM -31.1%

CC[N+](C)(CC)CCOC(=O)C1c2ccccc2Oc2ccccc21 [methantheline]
inactive: 1 nM 7.35% | 8.33 nM 3.87% | 100 nM 1.9% | 833.33 nM -0.21% | 10000 nM 3.41%

O=C(O)CCCCN(CCc1ccccc1OCc1ccc(CCc2ccccc2)cc1)Cc1ccc(C(=O)O)cc1 [cinaciguat]
inactive: 1 nM 1.27% | 8.33 nM 2.69% | 100 nM 2.55% | 833.33 nM 2.26% | 10000 nM -3.15%

Cc1cncc(CN2CCC(=C3c4ccc(Cl)cc4CCc4cccnc43)CC2)c1 [rupatadine]
inactive: 1 nM -0.79% | 8.33 nM -0.26% | 100 nM 2.27% | 833.33 nM 2.5% | 10000 nM -9.2%
